The source of these data is PubChem BioAssay AID463215 (Sanford-Burnham Center for Chemical Genomics, 2010).

Molecules are shown by their SMILES. In all, about 4,600 compounds went through this assay and about 2,900 (63%) were called active.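 How the source made its calls: active means inhibition of yeast growth at or above a set limit in either of two replicates at 10 µM; inactive means the rest.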 So high a share suggests a set chosen from earlier hits. The list is a sample of the results.

The experiment can be described thus: TIM10 isogenic control strain growth inhibition – single concentration, luminescence, S. cerevisiae, counter-screen for tim10-1 synthetic lethality project, confirmation (AID 463215).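 Further: isogenic wild-type TIM10 control yeast grown in succinate dextrose medium; this counterscreen used the strain with wild-type TIM10; 0% = yeast with DMSO and 100% = medium wells lacking yeast.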 As to conditions: BacTiter-Glo luminescence, 24 h, at 10 µM, hits give high values. For orientation: The purpose of a counterscreen is to sort out artefacts and off-target activity.
Regarding `Nc1cccc(-c2cc(-c3ccccc3)nc(-c3cccc(N)c3)n2)c1`, the inhibition was 36.6% (active).

Consider `COc1ccc(C(=O)Nc2ccccc2C(=O)N/N=C/c2ccccc2OC)cc1`, for which the inhibition is 43.1% (active).

As for `O=S(=O)(NC1CCCCC1)c1ccc(F)c2ccccc12`, the inhibition was 29.4% (inactive).

As for `Fc1ccc(/C=N/n2c(COc3ccccc3)n[nH]c2=S)cc1`, the inhibition is 37% (active).

For `C[C@@H]1C(c2ccc(F)cc2)=NN(c2ccc(Br)cc2)[C@H]1C(=O)N1CCOC1=O`, the inhibition was 52.1% (active).

With `CCn1c(/C=C/c2ccc([N+](=O)[O-])o2)nc2ccccc2c1=O`, the inhibition is 80.8% (active).

Consider `O=C(Nc1ccccc1Cl)/C(Cl)=C(\Cl)S(=O)c1ccccc1` (centres undefined), for which the inhibition is 89.6% (active).

On to `O=C1[C@@H](c2ccccc2)[C@@H](c2ccccc2)N1c1cccnc1`, for which the inhibition is 61.4% (active).

On to `O=c1oc(-c2ccccc2NS(=O)(=O)c2ccc(Cl)cc2)nc2ccccc12`, for which the inhibition was 41.5% (active).

Take `Cc1cc(N)n2nc(-c3ccc(C(C)(C)C)cc3)cc2n1`: the inhibition was 9.25% (inactive).

On to `COc1cc(/C=N/NC(=O)c2ccccc2)ccc1OS(=O)(=O)c1ccccc1`, for which the inhibition was 17.2% (inactive).

Regarding `O=C(O)c1ccc(N/N=C/c2cn(-c3ccccc3)nc2-c2cccs2)cc1`, the inhibition is 64.8% (active).

`COc1ccc(S(=O)(=O)N2CCN(C(C)C(=O)Nc3ccc(C(C)C)cc3)CC2)cc1` (centres undefined): the inhibition was 38.8% (active).

As for `CCc1cccc(CC)c1NC(=S)NCc1ccc2[nH]c(C)cc2c1`, the inhibition was 52.9% (active).

On to `O=Cc1c(N2CCN(c3cccc(Cl)c3)CC2)nc2ccccn2c1=O`, for which the inhibition was 17.8% (inactive).

As to `CCOC(=O)C(=Cc1ccccc1OC)C(=O)OCC`, the inhibition was 27.6% (inactive).

In the case of `N/C(Cc1ccc([N+](=O)[O-])cc1)=N\OC(=O)COc1ccc2ccccc2c1`, the inhibition was 51% (active).

As to `N#CC1(C#N)C(C(=O)C23CC4CC(CC(C4)C2)C3)C12CCOCC2` (centres undefined), the inhibition was 26.6% (inactive).

Consider `FC(F)(F)c1cnc(Oc2ccccc2-c2nnc(-c3ccc(Cl)cc3)o2)c(Cl)c1`, for which the inhibition was 5.25% (inactive).

`NS(=O)(=O)c1ccc(NC(=S)Nc2ccc(Br)c(Cl)c2)cc1`: the inhibition was 16.9% (inactive).

For the compound `CN(C)CCCN(C(=O)c1ccc(S(=O)(=O)N2CCCc3ccccc32)cc1)c1nc2ccc(F)cc2s1`, the inhibition was 41.4% (active).

As for `O=C(Nc1ccc2c(c1)CCC2)c1ccc(Br)s1`, the inhibition is 44% (active).

On to `COC(C/C=C/C(=O)[C@@H](C)OCc1ccccc1)OC`, for which the inhibition is 39.4% (active).

Consider `N/C(=N\OC(=O)c1cc(-c2ccccc2)nc2ccccc12)c1ccncc1`, for which the inhibition is 64.8% (active).

Regarding `N/C(=N\OC(=O)Cc1ccccc1[N+](=O)[O-])c1ccc(Br)cc1`, the inhibition was 53% (active).

With `c1ccc(C2=Nc3cccc4cccc(c34)N2)cc1`, the inhibition is -39.8% (inactive).

As to `CCNC(=S)N(CCc1c(C)[nH]c2ccc(C)cc12)Cc1ccco1`, the inhibition was 20.2% (inactive).

As for `Cc1nc(-c2ccc(NC(=O)c3cccs3)cc2)cs1`, the inhibition is -32.7% (inactive).

For `COc1ccc(C(=O)Nc2ccccc2C(=O)N/N=C/c2ccc(O)c(OC)c2)cc1`, the inhibition was 93.3% (active).

In the case of `CCN(CC)CCN(C(=O)c1ccc(S(=O)(=O)N2CCOCC2)cc1)c1nc2cc3c(cc2s1)OCCO3`, the inhibition was 28.1% (inactive).

For the compound `Cc1cccc(C2=N/C(=C/c3cccs3)C(=O)O2)c1`, the inhibition was 22% (inactive).

`Cc1nc2sc(C(=O)c3ccccc3)c(N)c2c2c1CCCC2`: the inhibition was 23% (inactive).

`COc1cccc(CNc2nc(C(F)(F)F)nc3ccccc23)c1`: the inhibition was 27.1% (inactive).

For `CSC1=N/C(=C\C=C\c2cccs2)C(=O)S1`, the inhibition is 56.8% (active).

As a reminder, the inhibition is the change of the read-out against control, counted positive when it falls.
